# According to the supplement of paper PMC4022240:
# ± gives the standard deviation.
# T1: HaloTag-ATRX ADD domain (163-292)
# T1 chain: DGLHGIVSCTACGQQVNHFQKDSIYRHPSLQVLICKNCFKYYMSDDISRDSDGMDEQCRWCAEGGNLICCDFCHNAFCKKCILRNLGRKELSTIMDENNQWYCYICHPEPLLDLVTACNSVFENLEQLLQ
# Tests used:
# Test in all cases: peptide microarray binding signal (635 nm), min-max normalized on array (fraction of array maximum); higher = stronger binding
# [1] = target: T1, HaloTag-ATRX ADD domain (163-292)
# Method in brief: (§1)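 Triplicate spots of histone 13-mer peptide–cellulose conjugates with a Cy3 tracer were printed on nitrocellulose and probed for 1 h at 4°C with biotin-labelled HaloTag reader fusions (10 nM to 1 μM) plus streptavidin-Alexa Fluor 647 or rabbit histone antibodies (1:10,000 to 1:2,000) plus anti-rabbit Alexa 647. An Axon GenePix 4000B read the 635 nm channel. Binding signal is the spot-triplicate mean intensity after min-max scaling within each library.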
# [2] = target: HaloTag-ING2 PHD (mouse Ing2 200-280)
# Method in brief: as §1
# [3] = target: anti-H3K4me3 antibody ab8580
# Method in brief: as §1
# [4] = target: anti-H3K9me3 antibody ab8898
# Method in brief: as §1
# [5] = peptide region: H3 11-23, binder concentration: 1:2,000 dilution
# [6] = peptide region: H3 11-23, binder concentration: 1:10,000 dilution
# [7] = peptide region: H3 5-17, peptide modifications: H3T11ph, binder concentration: 1:2,000 dilution
# [8] = peptide region: H3 5-17, peptide modifications: H3T11ph, binder concentration: 1:10,000 dilution
# [9] = peptide region: H3 5-17, peptide modifications: H3T11ph H3K14me2, binder concentration: 1:2,000 dilution
# [10] = peptide region: H3 5-17, peptide modifications: H3T11ph H3K14me2, binder concentration: 1:10,000 dilution
# [11] = peptide region: H3 5-17, peptide modifications: H3T11ph H3K14me1, binder concentration: 1:2,000 dilution
# [12] = peptide region: H3 5-17, peptide modifications: H3T11ph H3K14me1, binder concentration: 1:10,000 dilution
# [13] = peptide region: H3 5-17, peptide modifications: H3S10ph, binder concentration: 1:2,000 dilution
# [14] = peptide region: H3 5-17, peptide modifications: H3S10ph, binder concentration: 1:10,000 dilution
# [15] = peptide region: H3 11-23, peptide modifications: H3K14ac H3K18ac, binder concentration: 1:2,000 dilution
# [16] = peptide region: H3 11-23, peptide modifications: H3K14ac H3K18ac, binder concentration: 1:10,000 dilution
# [17] = peptide region: H3 5-17, peptide modifications: H3T11ph H3K14me3, binder concentration: 1:2,000 dilution
# [18] = peptide region: H3 5-17, peptide modifications: H3T11ph H3K14me3, binder concentration: 1:10,000 dilution
# [19] = peptide region: H3 5-17, peptide modifications: H3S10ph H3K14me3, binder concentration: 1:2,000 dilution
# [20] = peptide region: H3 5-17, peptide modifications: H3S10ph H3K14me3, binder concentration: 1:10,000 dilution
# [21] = peptide region: H3 5-17, peptide modifications: H3S10ph H3T11ph, binder concentration: 1:2,000 dilution
# [22] = peptide region: H3 5-17, peptide modifications: H3S10ph H3T11ph, binder concentration: 1:10,000 dilution
# [23] = peptide region: H3 5-17, peptide modifications: H3T11ph H3K14ac, binder concentration: 1:2,000 dilution
# [24] = peptide region: H3 5-17, peptide modifications: H3T11ph H3K14ac, binder concentration: 1:10,000 dilution
binder,measurement,setting,value
TGGKAPRKQLATK [H3 11-23 T G G K A P R K Q L A T K],peptide microarray binding signal,"[1]; peptide region: H3 11-23, binder concentration: 50 nM",0.00481 ± 0.00041
same,peptide microarray binding signal,"[1]; peptide region: H3 11-23, binder concentration: 500 nM",0.0154 ± 0.0015
same,peptide microarray binding signal,"[2]; peptide region: H3 11-23, binder concentration: 10 nM",0.00615 ± 0.00031
same,peptide microarray binding signal,"[2]; peptide region: H3 11-23, binder concentration: 100 nM",0.0175 ± 0.0019
same,peptide microarray binding signal,[3]; [5],0.000849 ± 5.7e-05
same,peptide microarray binding signal,[3]; [6],0.00097 ± 0.00013
same,peptide microarray binding signal,[4]; [5],0.00172 ± 0.00025
same,peptide microarray binding signal,[4]; [6],0.00138 ± 0.00011
QTARKSTGGKAPR [H3 5-17 Q T A R K S Tph G G K A P R],peptide microarray binding signal,"[1]; peptide region: H3 5-17, peptide modifications: H3T11ph, binder concentration: 50 nM",0.0138 ± 0.005
same,peptide microarray binding signal,"[1]; peptide region: H3 5-17, peptide modifications: H3T11ph, binder concentration: 500 nM",0.014 ± 0.0037
same,peptide microarray binding signal,"[2]; peptide region: H3 5-17, peptide modifications: H3T11ph, binder concentration: 10 nM",0.0156 ± 0.0015
same,peptide microarray binding signal,"[2]; peptide region: H3 5-17, peptide modifications: H3T11ph, binder concentration: 100 nM",0.0409 ± 0.0057
same,peptide microarray binding signal,[3]; [7],0.0044 ± 0.0008
same,peptide microarray binding signal,[3]; [8],0.00553 ± 0.00047
same,peptide microarray binding signal,[4]; [7],0.00195 ± 7.3e-05
same,peptide microarray binding signal,[4]; [8],0.00254 ± 0.00012
QTARKSTGGKAPR [H3 5-17 Q T A R K S Tph G G Kme2 A P R],peptide microarray binding signal,"[1]; peptide region: H3 5-17, peptide modifications: H3T11ph H3K14me2, binder concentration: 50 nM",0.00216 ± 8e-05
same,peptide microarray binding signal,"[1]; peptide region: H3 5-17, peptide modifications: H3T11ph H3K14me2, binder concentration: 500 nM",0.00505 ± 0.00083
same,peptide microarray binding signal,"[2]; peptide region: H3 5-17, peptide modifications: H3T11ph H3K14me2, binder concentration: 10 nM",0.00239 ± 0.00024
same,peptide microarray binding signal,"[2]; peptide region: H3 5-17, peptide modifications: H3T11ph H3K14me2, binder concentration: 100 nM",0.00213 ± 0.00021
same,peptide microarray binding signal,[3]; [9],0.00496 ± 0.0019
same,peptide microarray binding signal,[3]; [10],0.00605 ± 0.0024
same,peptide microarray binding signal,[4]; [9],0.00177 ± 0.00016
same,peptide microarray binding signal,[4]; [10],0.00248 ± 0.00058
QTARKSTGGKAPR [H3 5-17 Q T A R K S Tph G G Kme A P R],peptide microarray binding signal,"[1]; peptide region: H3 5-17, peptide modifications: H3T11ph H3K14me1, binder concentration: 50 nM",0.00301 ± 0.00011
same,peptide microarray binding signal,"[1]; peptide region: H3 5-17, peptide modifications: H3T11ph H3K14me1, binder concentration: 500 nM",0.00562 ± 0.00013
same,peptide microarray binding signal,"[2]; peptide region: H3 5-17, peptide modifications: H3T11ph H3K14me1, binder concentration: 10 nM",0.00466 ± 0.00013
same,peptide microarray binding signal,"[2]; peptide region: H3 5-17, peptide modifications: H3T11ph H3K14me1, binder concentration: 100 nM",0.00496 ± 0.00066
same,peptide microarray binding signal,[3]; [11],0.00106 ± 2.3e-05
same,peptide microarray binding signal,[3]; [12],0.0012 ± 3.2e-05
same,peptide microarray binding signal,[4]; [11],0.00112 ± 2.3e-05
same,peptide microarray binding signal,[4]; [12],0.000807
QTARKSTGGKAPR [H3 5-17 Q T A R K Sph T G G K A P R],peptide microarray binding signal,"[1]; peptide region: H3 5-17, peptide modifications: H3S10ph, binder concentration: 50 nM",0.00589 ± 6.1e-05
same,peptide microarray binding signal,"[1]; peptide region: H3 5-17, peptide modifications: H3S10ph, binder concentration: 500 nM",0.0117 ± 0.0012
same,peptide microarray binding signal,"[2]; peptide region: H3 5-17, peptide modifications: H3S10ph, binder concentration: 10 nM",0.00955 ± 0.00078
same,peptide microarray binding signal,"[2]; peptide region: H3 5-17, peptide modifications: H3S10ph, binder concentration: 100 nM",0.0203 ± 0.002
same,peptide microarray binding signal,[3]; [13],0.00142 ± 0.0001
same,peptide microarray binding signal,[3]; [14],0.0024 ± 0.00015
same,peptide microarray binding signal,[4]; [13],0.000785 ± 1.3e-05
same,peptide microarray binding signal,[4]; [14],0.0011 ± 1.1e-05
TGGKAPRKQLATK [H3 11-23 T G G Kac A P R Kac Q L A T K],peptide microarray binding signal,"[1]; peptide region: H3 11-23, peptide modifications: H3K14ac H3K18ac, binder concentration: 50 nM",0.00511 ± 0.00036
same,peptide microarray binding signal,"[1]; peptide region: H3 11-23, peptide modifications: H3K14ac H3K18ac, binder concentration: 500 nM",0.013 ± 0.00068
same,peptide microarray binding signal,"[2]; peptide region: H3 11-23, peptide modifications: H3K14ac H3K18ac, binder concentration: 10 nM",0.00913 ± 0.0004
same,peptide microarray binding signal,"[2]; peptide region: H3 11-23, peptide modifications: H3K14ac H3K18ac, binder concentration: 100 nM",0.0128 ± 0.00072
same,peptide microarray binding signal,[3]; [15],0.00445 ± 0.00038
same,peptide microarray binding signal,[3]; [16],0.00896 ± 0.0029
same,peptide microarray binding signal,[4]; [15],0.00139 ± 6.5e-05
same,peptide microarray binding signal,[4]; [16],0.00115 ± 2e-05
QTARKSTGGKAPR [H3 5-17 Q T A R K S Tph G G Kme3 A P R],peptide microarray binding signal,"[1]; peptide region: H3 5-17, peptide modifications: H3T11ph H3K14me3, binder concentration: 50 nM",0.00257 ± 7.4e-05
same,peptide microarray binding signal,"[1]; peptide region: H3 5-17, peptide modifications: H3T11ph H3K14me3, binder concentration: 500 nM",0.00829 ± 0.00052
same,peptide microarray binding signal,"[2]; peptide region: H3 5-17, peptide modifications: H3T11ph H3K14me3, binder concentration: 10 nM",0.00418 ± 0.00034
same,peptide microarray binding signal,"[2]; peptide region: H3 5-17, peptide modifications: H3T11ph H3K14me3, binder concentration: 100 nM",0.00857 ± 0.0014
same,peptide microarray binding signal,[3]; [17],0.00848 ± 0.002
same,peptide microarray binding signal,[3]; [18],0.00582 ± 0.0016
same,peptide microarray binding signal,[4]; [17],0.0639 ± 0.0075
same,peptide microarray binding signal,[4]; [18],0.0181 ± 0.0023
QTARKSTGGKAPR [H3 5-17 Q T A R K Sph T G G Kme3 A P R],peptide microarray binding signal,"[1]; peptide region: H3 5-17, peptide modifications: H3S10ph H3K14me3, binder concentration: 50 nM",0.005486 ± 5.1e-05
same,peptide microarray binding signal,"[1]; peptide region: H3 5-17, peptide modifications: H3S10ph H3K14me3, binder concentration: 500 nM",0.0236 ± 0.0018
same,peptide microarray binding signal,"[2]; peptide region: H3 5-17, peptide modifications: H3S10ph H3K14me3, binder concentration: 10 nM",0.0113 ± 0.0025
same,peptide microarray binding signal,"[2]; peptide region: H3 5-17, peptide modifications: H3S10ph H3K14me3, binder concentration: 100 nM",0.014 ± 0.0073
same,peptide microarray binding signal,[3]; [19],0.0516 ± 0.0021
same,peptide microarray binding signal,[3]; [20],0.0433 ± 0.025
same,peptide microarray binding signal,[4]; [19],0.132 ± 0.038
same,peptide microarray binding signal,[4]; [20],0.0759 ± 0.013
QTARKSTGGKAPR [H3 5-17 Q T A R K Sph Tph G G K A P R],peptide microarray binding signal,"[1]; peptide region: H3 5-17, peptide modifications: H3S10ph H3T11ph, binder concentration: 50 nM",0.00295 ± 9.8e-05
same,peptide microarray binding signal,"[1]; peptide region: H3 5-17, peptide modifications: H3S10ph H3T11ph, binder concentration: 500 nM",0.00695 ± 0.00038
same,peptide microarray binding signal,"[2]; peptide region: H3 5-17, peptide modifications: H3S10ph H3T11ph, binder concentration: 10 nM",0.00346 ± 9.7e-05
same,peptide microarray binding signal,"[2]; peptide region: H3 5-17, peptide modifications: H3S10ph H3T11ph, binder concentration: 100 nM",0.016 ± 0.0014
same,peptide microarray binding signal,[3]; [21],0.000302 ± 3.1e-06
same,peptide microarray binding signal,[3]; [22],0.000285 ± 3.1e-06
same,peptide microarray binding signal,[4]; [21],0.00107 ± 0.00014
same,peptide microarray binding signal,[4]; [22],0.000461 ± 8.7e-06
QTARKSTGGKAPR [H3 5-17 Q T A R K S Tph G G Kac A P R],peptide microarray binding signal,"[1]; peptide region: H3 5-17, peptide modifications: H3T11ph H3K14ac, binder concentration: 50 nM",0.00514 ± 0.00023
same,peptide microarray binding signal,"[1]; peptide region: H3 5-17, peptide modifications: H3T11ph H3K14ac, binder concentration: 500 nM",0.015 ± 0.0014
same,peptide microarray binding signal,"[2]; peptide region: H3 5-17, peptide modifications: H3T11ph H3K14ac, binder concentration: 10 nM",0.00597 ± 0.00044
same,peptide microarray binding signal,"[2]; peptide region: H3 5-17, peptide modifications: H3T11ph H3K14ac, binder concentration: 100 nM",0.0333 ± 0.0053
same,peptide microarray binding signal,[3]; [23],0.000868 ± 6.7e-05
same,peptide microarray binding signal,[3]; [24],0.000685 ± 1.9e-05
same,peptide microarray binding signal,[4]; [23],0.00394 ± 0.0008
same,peptide microarray binding signal,[4]; [24],0.00156 ± 3e-05
